PKA-R1A activ: activates the PKA-R1A holoenzyme complex | activation, % at 11.4 µM | PKA-R1A dissociation, Cy5-IP20 fluorescence polarization; scaled: DMSO 0%, 113 µM cGMP 100% | 340,000 tested, 0.083% active | P00514+P68181;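 active means percent activation above the mean of all tested compounds plus 3 SD, cut at about 19% in these data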;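 further: higher means more PKAc released from R1A so a rise in polarization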
PKA-R2B activ: activates the human PKA-R2B holoenzyme complex; PKA-R2B holoenzyme dissociation, Cy5-IP20 fluorescence polarization; R2B truncated from residue 108, S112A mutant; 0% DMSO only, 100% 113 µM cGMP; activation, % at 11.4 µM; 340,000 tested, 0.079% active;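 active means activation above a cutoff set at the mean over all compounds plus 3 SD, cut at about 18% in these data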;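 further: higher means more holoenzyme dissociation and a rise in polarization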
HDAC3 inhib: blocks human histone deacetylase 3; 320,000 tested, 0.15% active; recombinant HDAC3, fluorogenic peptide/trypsin coupled, fluorescence; inhibition, % at 8.3 µM; O15379; AID 2718; in the data active means inhibition above about 26%, passing the limit was not always enough; inconclusive means no clear call, values can overlap the other calls
Target sequence (O15379 whole entry, looked up): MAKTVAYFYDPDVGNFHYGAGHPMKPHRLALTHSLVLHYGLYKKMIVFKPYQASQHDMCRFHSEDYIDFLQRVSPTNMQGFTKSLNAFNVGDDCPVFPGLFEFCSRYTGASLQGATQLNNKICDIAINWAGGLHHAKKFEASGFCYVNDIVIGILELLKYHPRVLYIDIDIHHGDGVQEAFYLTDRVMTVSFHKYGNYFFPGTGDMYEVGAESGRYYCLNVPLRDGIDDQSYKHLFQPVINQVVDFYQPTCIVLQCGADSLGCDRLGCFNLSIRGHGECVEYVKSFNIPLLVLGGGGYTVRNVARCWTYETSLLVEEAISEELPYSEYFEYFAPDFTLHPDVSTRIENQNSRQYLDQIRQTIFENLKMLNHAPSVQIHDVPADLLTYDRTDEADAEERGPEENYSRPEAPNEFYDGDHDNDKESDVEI
Rtt109 Vps75: C. albicans Rtt109 histone acetyltransferase inhibition; Q5AAJ8; purified Rtt109/Vps75, ThioGlo CoA-SH fluorescence, 4 h; inhibition, % at 34.9 µM; 330,000 tested, 0.16% active;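 active means inhibition of at least 50% in every replicate; inconclusive means best replicate reaches 50% inhibition but some replicates fall short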
Starred values were filed as active, the others as inactive; ? = inconclusive; / = no result shown. An excerpt weighted towards active compounds, which were near 0.43% of everything screened.

SMILES	PKA-R1A activ	PKA-R2B activ	HDAC3 inhib	Rtt109 Vps75
O=[N+]([O-])c1ncccc1OCc1ccccc1Br	1	3	-1	7
CC1=C[C@H](C)[C@H](c2c(F)cccc2Cl)CC1=O	0	-16	-6	8
CCCN(CC(=O)Nc1ccccc1C)C(=O)c1ccc(C2SCCS2)cc1	9	16	80*	-4
O=C(CC1SC(=O)N(c2ccccc2)C1=O)Nc1ccc(Cl)cc1 (stereo not drawn)	-4	6	45*	11
CCC(=O)Nc1cccc2cccnc12	4	-15	-3	/
CN(C)c1ccc(N=Nc2ccc(S(N)(=O)=O)cc2)cc1	9	1	-10	4
O=C(CC1SC(=O)N(c2ccccc2)C1=O)Nc1ccc(Br)cc1 (stereo not drawn)	/	/	50*	/
COc1ccccc1C(=O)Nc1ccc(OCC(=O)N2CC(C)CC(C)C2)cc1 (stereo not drawn)	-2	-12	0	53*
CCN1C=C(C(C)=O)C(=O)CC1	3	-1	/	9
COc1ccc(N2CCOCC2)c(NC(=O)c2ccc3c(c2)OCO3)c1	-7	4	1	4
C=CC[C@@H](CC(=O)N[C@@H](CO)Cc1ccccc1)C(=O)N[C@@H](COC(=O)[C@H](CC=C)CC(=O)OC(C)(C)C)Cc1c[nH]c2ccccc12	2	7	39*	-10
COc1cccc(/C=C2\SC(=S)N(C(C)C(=O)NC3C=CS(=O)(=O)C3)C2=O)c1 (stereo not drawn)	-12	-4	-4	154*
O=C(Cc1ccc(F)cc1)Nc1cccc2cccnc12	-2	-15	2	63*
Cc1ccc(S(=O)(=O)N/N=C\C=C\c2ccccc2)cc1	-15	-8	6	51*
Cc1cc(NC(=O)CCCn2nc([N+](=O)[O-])c(Cl)c2C)no1	-12	7	/	52*
COc1cccc(OC)c1CNC(=O)CCSCc1ccccc1F	-9	-6	0	-6
Cc1cc(/C([O-])=C(/C(=S)Nc2ccc(F)cc2)[n+]2ccccc2)c(C)n1Cc1ccccc1Cl	2	-6	5	/
CCCc1nn(-c2cc(Cl)ccc2OC)c2c1C(=O)CC(C)(C)C2	-8	-12	3	3
O=C(Nc1ccc(Cl)c(S(=O)(=O)N2CCCCC2)c1)C1=COCCO1	-11	-3	-1	52*
CC(C)CC(COCc1ccc(Cl)cc1)N1CCN(C(=O)c2cccc(C(F)(F)F)c2)CCC1=O (stereo not drawn)	-9	-1	17	10
COc1ccc(C2CC(=O)N3CN(Cc4ccco4)CSC3=C2C#N)cc1 (stereo not drawn)	-2	-3	37*	5
CCOC(=O)C1=C(COC(=O)c2ccc(Cl)nc2)NC(=O)NC1C (stereo not drawn)	-12	-14	/	14
COc1ccc(N2CCN(C(=O)Cc3ccc(Cl)cc3)CC2)cc1	-1	1	2	-8
O=C1CCC2(CCCC2)c2ccccc21	-1	-1	/	/
COCCNC(=O)C1=C(N)C(C(=O)Nc2ccc(C)c(S(=O)(=O)N3CCCCC3)c2)SC1=Nc1ccc(C)cc1C (stereo not drawn)	-16	-6	7	58*
SMILES	PKA-R1A activ	PKA-R2B activ	HDAC3 inhib	Rtt109 Vps75
CCCC(=O)n1nc(-c2ccco2)nc1N	-1	-7	40*	3
COc1ccc(-c2ccc(CCC(=O)O)o2)cc1	4	2	4	58*
CC1(C)CC(=O)C2=C(C1)NC(=S)C(C#N)C21CCCCC1 (stereo not drawn)	6	5	39*	14
O=C(Nc1ncccc1O)c1ccc(Cl)c(S(=O)(=O)N2CCCC2)c1	-11	-4	/	/
CCOC(=O)Cc1csc(SCC(=O)N2CCN(c3ccccc3)CC2)n1	-9	-4	2	-5
COc1ccc(NC(=O)CN(C)S(=O)(=O)c2ccc3c(c2)CC(C)N3C(C)=O)cc1OC (stereo not drawn)	-2	-5	2	5
CCCCCCCCCC[N+](C)(C)CC/C=C1/c2ccccc2Sc2ccc(Cl)cc21	-7	6	35*	4
CCOc1cc(S(=O)(=O)N2CCC(Cc3ccccc3)CC2)c(OCC)cc1-n1cnnn1	-6	-11	-4	55*
COc1ccc(OC)c2sc(N(CCCN(C)C)C(=O)CCS(=O)(=O)c3ccccc3)nc12	13	6	0	83*
O=C(CC1SC(N2CCCCC2)=NC1=O)Nc1cccc(C(=O)Nc2ncccc2O)c1 (stereo not drawn)	9	-11	65*	-4
COC(=O)C1=C(C)NC(=O)NC1c1ccc([N+](=O)[O-])o1 (stereo not drawn)	-5	7	7	-5
CC(NC(=O)C(Cc1ccccc1)=NO)c1ccccc1 (stereo not drawn)	-3	1	/	-1
O=C(CSC1=NC2(CCCCCC2)N=C1c1ccccc1)Nc1ccc2c(c1)OCCO2	-12	0	13	-12
CCSc1ccccc1C(=O)Nc1ccc([N+](=O)[O-])cc1OC	-11	-4	2	55*
CCOC(=O)c1ccc(N2C(=O)c3n[nH]c(C)c3C2c2ccc(OC)cc2)cc1 (stereo not drawn)	-3	-3	9	77*
NC(=O)[C@H]1CC2(CC(c3cccc(NC(=O)[C@H]4CCC(=O)N4)c3)=NO2)CN1C(=O)c1cc([N+](=O)[O-])cc([N+](=O)[O-])c1 (stereo partly drawn)	-7	-6	39*	8
CC(=O)Nc1nc(-c2ccccc2)c(-c2ccccc2)o1	-3	-6	-4	59*
COC(=O)c1ccc(Oc2nc3ccccc3n3c(C)nnc23)cc1	8	4	5	-23
O=C(N/N=C/c1ccc(OC(F)F)cc1OC(F)F)c1ccc(Br)cc1	6	1	4	0
CCc1ccc(S(=O)(=O)NC(=S)NC2CCCCC2)cc1	-14	1	-12	12
CCOC(=O)C1CCCN(Cc2c(F)cccc2Cl)C1 (stereo not drawn)	-2	-18	9	0
O=C(OC(c1ccc(NS(=O)(=O)c2ccccc2)cc1)(C(F)(F)F)C(F)(F)F)c1ccccc1	12	3	34*	1
CC(=O)NC(CC(=O)NC1CCCc2ccccc21)c1ccccc1 (stereo not drawn)	-1	-4	2	57*
CC(C)CC1NC(=O)c2ccccc2-n2c1nc1ccc(Cl)cc1c2=O (stereo not drawn)	/	/	11	/
O=C(N/N=C/c1coc2ccccc2c1=O)c1ccncc1	1	-4	-1	-5
Cc1noc(NS(=O)(=O)c2ccc(N/C=C/C(=O)c3cccnc3)cc2)c1C	-4	-7	/	73*
COC(=O)c1ccc(OC(=O)CN2C(=O)c3ccccc3C2=O)cc1	-1	-13	6	-5
COc1ccccc1N=Cc1nc(-c2ccccc2)oc1OC(C)=O	4	-10	23	18
C=CC[C@H](CC(=O)N[C@H](CO)Cc1ccccc1)C(=O)N[C@@H](COC(=O)[C@H](CC=C)CC(=O)OC(C)(C)C)Cc1c[nH]c2ccccc12	-6	0	44*	0
